Test results as given in the supplement of paper PMC4894684.
Structures can show the parent of a compound that is named as a salt. ± gives the standard deviation of the averaged measurements.

These molecules were tested on Toxoplasma gondii RH (in HFF) (assay: parasite growth relative to the screen mean (all compounds = 100%); higher = less inhibition of parasite growth). Details: 5 µM; 72 h; oxygen 21 %.
Procedure, shortened: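 Each value is parasite growth expressed against the screen mean, averaged over two screens, where the mean of all compounds = 100%. The screen used 5 µM final compound on confluent human foreskin fibroblasts infected with RH β-Gal–GFP Toxoplasma (MOI 1:5) within 2 h and grown 72 h at 21% O2. Parasite number was measured by a CPRG β-Gal assay against in-plate standard curves.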

Compound	parasite growth [%]
CCOc1ccc(Nc2nc(-c3c(C)nc4ccccn34)cs2)cc1	127 ± 44
CN1C(C(=O)Nc2ccccn2)=C(O)c2ccccc2S1(=O)=O [Piroxicam]	153 ± 34
CC(C)CC(NC(=O)OCC1c2ccccc2-c2ccccc21)C(=O)O (stereo not drawn)	59.8 ± 23
Cc1nn(-c2ccccc2)c(C)c1C=NN1CCN(Cc2ccccc2)CC1	141 ± 26
CC1=C(/C=C/C(=C/C=C/C(C)=C/C(=O)O)c2ccc(C)cc2)C(C)(C)CCC1	94.1 ± 23
Cc1cccc(CCN2CCC(C(=O)c3ccc(NS(C)(=O)=O)cc3)CC2)n1 [E-4031 dihydrochloride]	150 ± 13
N=C(N)SCCc1ccc(OCc2ccc([N+](=O)[O-])cc2)cc1 [KB-R7943 mesylate]	< 0
C[C@@H](N)[C@H]1CC[C@H](C(=O)Nc2ccncc2)CC1	92.3 ± 21
Clc1ccc2c(c1)N=C(N1CCNCC1)c1ccccc1N2 [N-Desmethylclozapine]	59.7 ± 2.8
Cc1c(C(=O)NN2CCCCC2)nn(-c2ccc(Cl)cc2Cl)c1-c1ccc(I)cc1	45.2 ± 3
NCCc1c[nH]cn1 [Histamine dihydrochloride]	80.2 ± 36
C=CCNC(=O)c1cc([N+](=O)[O-])cc2c(=O)[nH]c(Nc3ccc(Cl)c(Cl)c3)nc12	89.6 ± 4.6
CC(C)NCC(O)COc1cccc2[nH]ccc12 (stereo not drawn) [Pindolol]	148 ± 24
COC1CCC(C(=O)c2ccc3nc4c(cc3c2)CCCO4)CC1 (stereo not drawn)	136 ± 27
OC1CCC(Nc2nc(-c3ccccc3)nc3[nH]ccc23)CC1 (stereo not drawn)	116 ± 3
OCCN(CCO)c1nc(N2CCCCC2)c2nc(N(CCO)CCO)nc(N3CCCCC3)c2n1 [Dipyridamole]	142 ± 1.7
Clc1ccc(-c2nc3sccn3c2/C=N/OCc2ccc(Cl)c(Cl)c2)cc1	110 ± 8.4
CC12CC3CC(C)(C1)CC(N)(C3)C2 [Memantine hydrochloride]	123 ± 4.8
CCCc1c(OCCCOc2ccc(OCC(=O)O)cc2)ccc(C(C)=O)c1O	135 ± 1.4
COc1cc(/C=C(\C#N)C(N)=O)cc(CSc2nc3ccccc3s2)c1O	128 ± 3.3
CN1c2cc3c(cc2N=C(c2ccc(C(=O)O)cc2)c2ccccc21)C(C)(C)CCC3(C)C	61.4 ± 34
Nc1nc(NCC2CCC(CNS(=O)(=O)c3cccc4ccccc34)CC2)nc2ccccc12 (stereo not drawn)	< 0
c1cc(CN2CCCCC2)cc(OCCCNc2nc3ccccc3s2)c1 [Zolantidine dimaleate]	112 ± 4.6
